Active and inactive are the calls of the source.
How the values were obtained:
[1] = optical density shifts of acrAB sulA E. coli – strain DRC41, OD650, 48 h, E. coli filamentation inducer project, primary screen (AID 1152); conditions: higher = more signal, called active from +8 up or from −8 down;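 also: E. coli MC1000 strain DRC41 lacking acrAB efflux pump and sulA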
[2] = probe aLefty1 binding on compound microarray – biochemical, small-molecule microarray, 635/667 nm fluorescence, primary screen (AID 1153); conditions: higher = more signal;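 also: score merges spot fluorescence with signal-to-noise ratio from the scanned slide images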
[3] = plasmodial surface anion channel blockers, osmotic lysis – cell-based, P. falciparum Indochina, OD700, 1 h, primary screen (AID 1154); conditions: P. falciparum Indochina infected RBC osmotic lysis, higher = more signal, called active from +8 up or from −8 down
[4] = plasmodial surface anion channel blockers, osmotic lysis – cell-based, P. falciparum Indochina, OD700, 2 h, primary screen (AID 1155);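 also: lysis reports solute entry through the parasite surface anion channel PSAC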; conditions: P. falciparum Indochina infected erythrocytes, higher = more signal, called active from +8 up or from −8 down
[5] = changes in parasitized red cell lysis, either direction – P. falciparum Indochina, OD700, 3 h, PSAC antagonist project, primary screen (AID 1156); conditions: P. falciparum-infected erythrocytes, osmotic lysis, higher = more signal, called active from +8 up or from −8 down
[6] = plasmodial surface anion channel blockers, osmotic lysis – cell-based, P. falciparum Indochina, OD700, 18 h, primary screen (AID 1157); conditions: P. falciparum Indochina infected erythrocytes, osmotic lysis OD700, 18 h; higher = more signal, called active from +8 up or from −8 down
[7] = S6 kinase pathway phospho-S6 level changes – cell-based, A549, cytoblot, luminescence, serum-stimulated, primary screen (AID 1158); conditions: 5 h, higher = more signal;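 also: serum-stimulated A549 lung adenocarcinoma cells; signal is phosphorylated S6 detected by cytoblot immunostaining with HRP secondary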
[8] = molecular target: NADPH oxidase 2 (Homo sapiens) (UniProt P04839); test: compounds shifting NOX2 Amplex Red fluorescence – cell-based, HEK293-NOX2, PMA-stimulated, NOX inhibitor project, primary screen (AID 1159); conditions: 45 min, higher = more signal, called active from +8 up or from −8 down; also: test concentration not given here
Chain of NADPH oxidase 2 (Homo sapiens) (P04839 whole entry, looked up): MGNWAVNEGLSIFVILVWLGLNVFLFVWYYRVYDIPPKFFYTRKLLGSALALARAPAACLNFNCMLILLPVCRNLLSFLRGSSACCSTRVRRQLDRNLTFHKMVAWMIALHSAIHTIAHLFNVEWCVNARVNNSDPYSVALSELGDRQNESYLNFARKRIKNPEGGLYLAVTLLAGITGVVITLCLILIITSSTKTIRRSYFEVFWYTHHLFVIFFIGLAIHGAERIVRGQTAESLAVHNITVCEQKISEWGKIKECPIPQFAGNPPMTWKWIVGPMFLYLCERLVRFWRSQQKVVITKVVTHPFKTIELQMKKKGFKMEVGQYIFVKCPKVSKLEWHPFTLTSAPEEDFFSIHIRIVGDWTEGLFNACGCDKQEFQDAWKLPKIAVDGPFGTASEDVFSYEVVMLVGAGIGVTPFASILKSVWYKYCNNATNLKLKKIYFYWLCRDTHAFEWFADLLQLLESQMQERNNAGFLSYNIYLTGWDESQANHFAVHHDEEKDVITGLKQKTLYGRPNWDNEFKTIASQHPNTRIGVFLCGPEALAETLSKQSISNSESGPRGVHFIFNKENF

[9] = molecular target: NADPH oxidase 4 (Homo sapiens) (UniProt Q9NPH5); test: compounds shifting NOX4 Amplex Red fluorescence – cell-based, HEK293-NOX4, tetracycline-induced, NOX inhibitor project, primary screen (AID 1160); conditions: HEK293-NOX4, Amplex Red H2O2 fluorescence, 45 min; higher = more signal, called active from +8 up or from −8 down
Chain of NADPH oxidase 4 (Homo sapiens) (Q9NPH5 whole entry, looked up): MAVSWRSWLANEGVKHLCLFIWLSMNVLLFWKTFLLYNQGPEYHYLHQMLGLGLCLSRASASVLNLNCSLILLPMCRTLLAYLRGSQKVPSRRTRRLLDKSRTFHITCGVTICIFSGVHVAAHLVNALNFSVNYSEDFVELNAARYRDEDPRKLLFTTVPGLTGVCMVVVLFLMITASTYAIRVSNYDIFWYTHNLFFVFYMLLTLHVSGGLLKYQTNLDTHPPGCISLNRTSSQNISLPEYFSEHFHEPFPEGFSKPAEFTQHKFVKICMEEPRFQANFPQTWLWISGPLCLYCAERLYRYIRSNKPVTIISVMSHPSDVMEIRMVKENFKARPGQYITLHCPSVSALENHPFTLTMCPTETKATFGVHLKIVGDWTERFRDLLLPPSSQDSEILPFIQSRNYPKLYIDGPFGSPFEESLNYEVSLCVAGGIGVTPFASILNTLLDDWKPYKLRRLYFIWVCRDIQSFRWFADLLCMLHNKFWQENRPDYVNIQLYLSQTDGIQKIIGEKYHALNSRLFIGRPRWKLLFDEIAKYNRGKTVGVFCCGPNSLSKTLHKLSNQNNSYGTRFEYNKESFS

[10] = molecular target: NADPH oxidase 5 (Homo sapiens) (UniProt Q96PH1); test: compounds shifting NOX5 Amplex Red fluorescence – cell-based, HEK293-NOX5, NOX inhibitor project, primary screen (AID 1161); conditions: HEK293-NOX5, ionomycin, 45 min, higher = more signal
Chain of NADPH oxidase 5 (Homo sapiens) (Q96PH1 whole entry, looked up): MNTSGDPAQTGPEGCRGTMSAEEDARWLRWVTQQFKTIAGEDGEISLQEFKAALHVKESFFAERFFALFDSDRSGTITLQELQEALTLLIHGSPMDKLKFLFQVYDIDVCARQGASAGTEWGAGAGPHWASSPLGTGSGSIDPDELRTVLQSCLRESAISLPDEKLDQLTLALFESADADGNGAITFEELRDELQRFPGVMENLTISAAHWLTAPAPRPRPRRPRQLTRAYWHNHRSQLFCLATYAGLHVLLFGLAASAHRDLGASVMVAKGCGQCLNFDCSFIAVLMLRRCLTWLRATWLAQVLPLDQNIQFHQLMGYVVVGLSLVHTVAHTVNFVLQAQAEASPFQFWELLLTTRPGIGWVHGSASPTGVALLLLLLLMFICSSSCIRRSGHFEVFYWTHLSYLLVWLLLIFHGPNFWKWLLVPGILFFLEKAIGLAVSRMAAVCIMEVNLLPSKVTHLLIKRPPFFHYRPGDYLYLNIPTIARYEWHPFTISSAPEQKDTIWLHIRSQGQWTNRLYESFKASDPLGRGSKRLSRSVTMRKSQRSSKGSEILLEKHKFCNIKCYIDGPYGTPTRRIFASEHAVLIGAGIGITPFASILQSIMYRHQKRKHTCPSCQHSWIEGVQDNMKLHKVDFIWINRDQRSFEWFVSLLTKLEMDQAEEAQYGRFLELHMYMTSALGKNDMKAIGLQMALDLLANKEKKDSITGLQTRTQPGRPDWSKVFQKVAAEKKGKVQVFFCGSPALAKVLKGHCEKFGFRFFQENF

Compound | z-score [1] | composite z-score [2] | z-score [3] | z-score [4] | z-score [5] | z-score [6] | z-score [7] | z-score [8] | z-score [9] | z-score [10]
C=CCOC(=O)[C@H]1[C@@H]2C(=O)O[C@@H](c3ccccc3)[C@@H](c3ccccc3)N2[C@@H](c2ccc(OCCOC(=O)[C@@H]3C[C@@H]4C(=O)N[C@@H](CCCCN(C)C)C(=O)N4[C@@H]3c3ccc(O)cc3)cc2)[C@]12C(=O)Nc1ccc(I)cc12 | -0.785 (inactive) | -0.15 | -0.117 (inactive) | 1.39 (inactive) | 5.33 (inactive) | 0.448 (inactive) | -0.724 | 1.41 (inactive) | 0.74 (inactive) | -0.496
CN1C(=O)C2C=CC(C(O)c3ccc(-c4ccccc4)s3)N(N(c3ccccc3)c3ccccc3)C2C1=O (stereo not given) | -0.562 (inactive) | 0.2 | 3.38 (inactive) | 2.19 (inactive) | 0.977 (inactive) | 1.32 (inactive) | -1.12 | 1.1 (inactive) | 0.963 (inactive) | -1.15
[N-]=[N+]=Nc1ccccc1C[C@]1(C(N)=O)N=C(c2ccc(OCCCO)cc2)O[C@H]1c1ccccc1 | -0.444 (inactive) | 0.228 | 19.8 (active) | 3.47 (inactive) | 1.84 (inactive) | 0.936 (inactive) | 0.176 | 0.631 (inactive) | 0.247 (inactive) | -1.32
CCCCCC1=C2CNC(CCC)(C(=O)OC)C=C2C(C)C1=O (stereo not given) | -1.11 (inactive) | 0.358 | 2.2 (inactive) | 0.0123 (inactive) | 0.807 (inactive) | 0.493 (inactive) | -0.39 | 0.0917 (inactive) | -1.52 (inactive) | -3.63
O=C1C2C=CC(C(O)c3ccc(F)cc3)N(Nc3ccccc3F)C2C(=O)N1c1ccccc1 (stereo not given) | -1.13 (inactive) | 0.336 | 6.83 (inactive) | 1.4 (inactive) | -0.196 (inactive) | 0.998 (inactive) | -1.06 | -2.22 (inactive) | -4.97 (inactive) | -2.17
CC(C)(C)OC(=O)CC[C@]1(C(=O)NCC(O)CO)COC(c2ccc(OCCCO)cc2)=N1 (stereo not given in full) | -0.0886 (inactive) | 0.149 | 5.77 (inactive) | 0.645 (inactive) | 0.639 (inactive) | 0.619 (inactive) | 0.0272 | -2.16 (inactive) | -0.351 (inactive) | -0.519
C=CC[C@]12N=C(c3ccc(OCCCO)cc3)O[C@H]1c1ccccc1N(Cc1ccccc1)C2=O | 0.323 (inactive) | 0.445 | 28.8 (active) | 27.9 (active) | 3.64 (inactive) | 6.21 (inactive) | -0.329 | -0.89 (inactive) | 0.393 (inactive) | -0.835
COCC(=C=CC[C@@H](O)c1ccccc1OCCO)C[C@@H](O)c1cc(Cl)cc(Cl)c1O | -0.397 (inactive) | 0.086 | 20.5 (active) | 4.9 (inactive) | 0.392 (inactive) | 0.945 (inactive) | 0.35 | -0.19 (inactive) | -0.894 (inactive) | -2.07
Cc1ccc(S[C@]2(C(=O)NCC(F)(F)F)CC(=O)N(C(C)C)[C@@H]2c2ccc(CO)cc2I)cc1 | 0.302 (inactive) | 0.108 | 4.6 (inactive) | 0.383 (inactive) | 0.24 (inactive) | 0.548 (inactive) | 0.303 | 1.81 (inactive) | -2.38 (inactive) | 1.5
CCCCC=C[C@@H](NC(=O)Oc1cccc(C(F)(F)F)c1)c1ccccc1 | -2.63 (inactive) | 1.29 | 2.41 (inactive) | 0.278 (inactive) | 0.247 (inactive) | -1.17 (inactive) | 1.31 | -3.82 (inactive) | -3.48 (inactive) | -2.98
COCCOC(=O)N1C(=O)[C@@]2(c3cc(C#CC4=CCCCC4)ccc31)[C@H](C(N)=O)[C@H]1C(=O)O[C@H](c3ccccc3)[C@H](c3ccccc3)N1[C@@H]2c1ccc(OCCO)cc1 | 0.102 (inactive) | -0.273 | 6.77 (inactive) | 3.03 (inactive) | 2.5 (inactive) | 1.96 (inactive) | 0.375 | 1.54 (inactive) | 1.41 (inactive) | 1.96
CCCCN1CC=CC23O[C@@H]4C=CCOC(=O)[C@@H]4[C@H]2C(=O)N(CCCCCO)[C@@H]3C1=O (stereo not given in full) | 0.504 (inactive) | 0.749 | 1.25 (inactive) | 0.882 (inactive) | 1.22 (inactive) | 0.529 (inactive) | 0.0401 | 0.872 (inactive) | 0.381 (inactive) | 1.37
CN1C(=O)C2C=CC(C(O)c3ccc(I)cc3)N(N3CCCCC3)C2C1=O (stereo not given) | -2.04 (inactive) | 0.699 | 4.08 (inactive) | 0.399 (inactive) | 1.33 (inactive) | 0.701 (inactive) | -1.04 | -0.229 (inactive) | -2.14 (inactive) | -1.63
COc1ccc([Si](C)(C)[C@H]2[C@H](CCO)O[C@@]3(C(=O)N(C)c4c(Br)cc(C)cc43)[C@@H]2C)cc1 | -1.28 (inactive) | 0.0486 | 7.79 (inactive) | 1.8 (inactive) | -2.17 (inactive) | 0.987 (inactive) | 0.0508 | -1.41 (inactive) | -1.15 (inactive) | -0.777
C=C(CCCC)C(=O)CC[C@H](OC(=O)c1cccnc1)c1ccccc1OCCO | 0.853 (inactive) | -0.012 | 16 (active) | 1.6 (inactive) | 0.232 (inactive) | -0.674 (inactive) | 1.28 | -1.2 (inactive) | -0.324 (inactive) | -2.33
CCOC(=O)C=Cc1cc([N+](=O)[O-])ccc1O | -1.72 (inactive) | -0.104 | 26 (active) | 11.8 (active) | 2.13 (inactive) | -0.816 (inactive) | 2.41 | -4.11 (inactive) | -2.98 (inactive) | -3.76
COC(=O)C(CC#Cc1ccc2c(c1)[C@]1(C(=O)N2)[C@H](c2ccc(O)cc2)N2[C@H](c3ccccc3)[C@H](c3ccccc3)OC(=O)[C@H]2[C@@H]1C(=O)Nc1nc2ccccc2s1)C(=O)OC | 1.25 (inactive) | 0.506 | 1.11 (inactive) | -0.314 (inactive) | -0.0671 (inactive) | -1.84 (inactive) | 2.08 | 2.11 (inactive) | 0.604 (inactive) | 2.21
COCCOC(=O)N1C(=O)[C@@]2(c3cc(C#Cc4ccc(OC)cc4)ccc31)[C@H](c1ccc(O)cc1)N1[C@H](c3ccccc3)[C@H](c3ccccc3)OC(=O)[C@H]1[C@@H]2C(=O)NC[C@H](O)c1ccccc1 | 0.72 (inactive) | 0.176 | 3.44 (inactive) | 0.973 (inactive) | 0.38 (inactive) | 0.532 (inactive) | 0.264 | 1.07 (inactive) | -1.05 (inactive) | 1.1
COCCOC(=O)N1C(=O)[C@@]2(c3cc(C#CC4=CCCCC4)ccc31)[C@H](C(=O)Nc1nc3ccccc3s1)[C@H]1C(=O)O[C@H](c3ccccc3)[C@H](c3ccccc3)N1[C@@H]2c1ccccc1OCCO | 0.687 (inactive) | 1.43 | 2.84 (inactive) | 0.926 (inactive) | -0.0917 (inactive) | 0.436 (inactive) | 1.93 | 0.102 (inactive) | 0.056 (inactive) | -1.83
COCCOC(=O)N1C(=O)[C@@]2(c3cc(C#CC4=CCCCC4)ccc31)[C@H](C(=O)N1CCc3cc(OC)c(OC)cc3C1)[C@H]1C(=O)O[C@H](c3ccccc3)[C@H](c3ccccc3)N1[C@@H]2c1ccc(OCCO)cc1 | -0.332 (inactive) | 0.0752 | 3.71 (inactive) | 1.19 (inactive) | -0.129 (inactive) | 0.801 (inactive) | 0.261 | 1.77 (inactive) | 1.18 (inactive) | 0.669
COC(=O)[C@@]1(Cc2ccc(OC)cc2)[C@H]2c3cc(C(=O)N4CCCC4)n(Cc4ccccc4)c3C[C@H]2CN1C(=O)c1ccccc1 | -1.49 (inactive) | 2.19 | 2.81 (inactive) | 0.496 (inactive) | 0.748 (inactive) | 0.69 (inactive) | -0.378 | -0.0412 (inactive) | -0.857 (inactive) | -3.04
CN1C(=O)C2C=CC(C(O)C3CC=CCC3)N(NC(=O)OC(C)(C)C)C2C1=O (stereo not given) | -1.49 (inactive) | -0.168 | 0.23 (inactive) | 0.737 (inactive) | -0.138 (inactive) | 0.312 (inactive) | -1.01 | -0.92 (inactive) | -0.861 (inactive) | -0.716
COCCCN1C(=O)[C@@]2(Cc3ccccc31)c1ccccc1C(=O)N(Cc1ccccc1C(F)(F)F)[C@H]2c1ccc(CO)cc1 | -0.125 (inactive) | -0.208 | 0.512 (inactive) | 0.635 (inactive) | -0.101 (inactive) | 0.427 (inactive) | 0.0136 | -0.767 (inactive) | -0.607 (inactive) | 0.77
COCC(=C=CC[C@H](O)c1ccccc1OCCO)C[C@H](O)c1cc(Cl)cc(Cl)c1O | -0.381 (inactive) | 0.233 | 7.9 (inactive) | 8.65 (active) | -9.18 (active) | 3.52 (inactive) | -0.539 | -5.19 (inactive) | -2.45 (inactive) | -3.1
C[C@]1(C(=O)NC2CC2)c2ccccc2C(=O)N(Cc2cc(C(F)(F)F)cc(C(F)(F)F)c2)[C@H]1c1ccc(CO)cc1 | 1.4 (inactive) | 0.0278 | 7.52 (inactive) | 1.18 (inactive) | 1.26 (inactive) | 0.599 (inactive) | 0.049 | -1.25 (inactive) | 0.222 (inactive) | 1.06

Reference: PubChem BioAssay
